Results reported in the supplement of paper PMC12819154, “High-throughput peptide-centric local stability assay extends protein–ligand identification to membrane proteins, tissues and bacteria” (Nature Structural & Molecular Biology, 2025).

compound: CN[C@@H]1C[C@H]2O[C@@](C)([C@@H]1OC)n1c3ccccc3c3c4c(c5c6ccccc6n2c5c31)C(=O)NC4 [staurosporine]; experiment: log2 fold change of tryptic peptide abundance, ligand vs vehicle (limited proteolysis) (log2 ratio); higher = more trypsin-susceptible (destabilized); conditions: ligand concentration: 20 uM; sample: K562 cleared lysate; digestion: 4 min, 22 C (HT-PELSA RT4min, Orbitrap Astral)

Chain of UniProt P11388 (P11388 whole entry): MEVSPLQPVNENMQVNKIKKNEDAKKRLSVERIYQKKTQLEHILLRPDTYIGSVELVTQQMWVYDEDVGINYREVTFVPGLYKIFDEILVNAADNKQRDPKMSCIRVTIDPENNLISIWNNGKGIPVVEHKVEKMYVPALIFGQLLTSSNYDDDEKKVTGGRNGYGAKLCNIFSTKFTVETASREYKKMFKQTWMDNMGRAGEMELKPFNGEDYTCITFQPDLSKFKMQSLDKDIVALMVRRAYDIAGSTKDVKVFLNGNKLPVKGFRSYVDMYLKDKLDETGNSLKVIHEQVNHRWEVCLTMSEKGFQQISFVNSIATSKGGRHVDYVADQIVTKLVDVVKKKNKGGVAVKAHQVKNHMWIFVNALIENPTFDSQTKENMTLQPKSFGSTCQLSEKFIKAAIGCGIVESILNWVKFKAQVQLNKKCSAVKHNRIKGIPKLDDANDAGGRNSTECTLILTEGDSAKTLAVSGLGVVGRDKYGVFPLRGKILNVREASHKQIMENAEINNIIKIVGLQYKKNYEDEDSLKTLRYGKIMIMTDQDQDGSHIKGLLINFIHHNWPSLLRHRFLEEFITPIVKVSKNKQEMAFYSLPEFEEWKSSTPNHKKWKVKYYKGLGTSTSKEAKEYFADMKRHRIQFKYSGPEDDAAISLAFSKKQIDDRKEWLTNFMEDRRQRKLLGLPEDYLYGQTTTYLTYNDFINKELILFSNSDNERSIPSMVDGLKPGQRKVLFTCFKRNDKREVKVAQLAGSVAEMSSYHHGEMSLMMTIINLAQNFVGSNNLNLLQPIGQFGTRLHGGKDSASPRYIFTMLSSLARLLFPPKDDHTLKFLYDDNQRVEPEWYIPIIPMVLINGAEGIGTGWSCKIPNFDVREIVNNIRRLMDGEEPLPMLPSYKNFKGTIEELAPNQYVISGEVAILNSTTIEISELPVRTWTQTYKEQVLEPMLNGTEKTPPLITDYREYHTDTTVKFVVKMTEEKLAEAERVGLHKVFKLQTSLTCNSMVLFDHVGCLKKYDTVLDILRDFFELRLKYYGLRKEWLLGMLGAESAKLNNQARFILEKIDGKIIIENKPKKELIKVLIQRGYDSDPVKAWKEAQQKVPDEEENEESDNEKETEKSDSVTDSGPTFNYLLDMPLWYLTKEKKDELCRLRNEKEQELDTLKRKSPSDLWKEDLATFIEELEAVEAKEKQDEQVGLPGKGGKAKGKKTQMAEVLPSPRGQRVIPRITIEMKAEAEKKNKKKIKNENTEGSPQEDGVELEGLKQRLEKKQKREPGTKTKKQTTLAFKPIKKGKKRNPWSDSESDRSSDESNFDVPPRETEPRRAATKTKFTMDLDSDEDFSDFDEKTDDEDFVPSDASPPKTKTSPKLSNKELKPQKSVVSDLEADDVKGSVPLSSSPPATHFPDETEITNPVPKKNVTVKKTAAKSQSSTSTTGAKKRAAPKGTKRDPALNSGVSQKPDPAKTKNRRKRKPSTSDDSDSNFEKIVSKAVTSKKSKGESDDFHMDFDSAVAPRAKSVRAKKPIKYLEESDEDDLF
Chain of UniProt O14802 (O14802 whole entry): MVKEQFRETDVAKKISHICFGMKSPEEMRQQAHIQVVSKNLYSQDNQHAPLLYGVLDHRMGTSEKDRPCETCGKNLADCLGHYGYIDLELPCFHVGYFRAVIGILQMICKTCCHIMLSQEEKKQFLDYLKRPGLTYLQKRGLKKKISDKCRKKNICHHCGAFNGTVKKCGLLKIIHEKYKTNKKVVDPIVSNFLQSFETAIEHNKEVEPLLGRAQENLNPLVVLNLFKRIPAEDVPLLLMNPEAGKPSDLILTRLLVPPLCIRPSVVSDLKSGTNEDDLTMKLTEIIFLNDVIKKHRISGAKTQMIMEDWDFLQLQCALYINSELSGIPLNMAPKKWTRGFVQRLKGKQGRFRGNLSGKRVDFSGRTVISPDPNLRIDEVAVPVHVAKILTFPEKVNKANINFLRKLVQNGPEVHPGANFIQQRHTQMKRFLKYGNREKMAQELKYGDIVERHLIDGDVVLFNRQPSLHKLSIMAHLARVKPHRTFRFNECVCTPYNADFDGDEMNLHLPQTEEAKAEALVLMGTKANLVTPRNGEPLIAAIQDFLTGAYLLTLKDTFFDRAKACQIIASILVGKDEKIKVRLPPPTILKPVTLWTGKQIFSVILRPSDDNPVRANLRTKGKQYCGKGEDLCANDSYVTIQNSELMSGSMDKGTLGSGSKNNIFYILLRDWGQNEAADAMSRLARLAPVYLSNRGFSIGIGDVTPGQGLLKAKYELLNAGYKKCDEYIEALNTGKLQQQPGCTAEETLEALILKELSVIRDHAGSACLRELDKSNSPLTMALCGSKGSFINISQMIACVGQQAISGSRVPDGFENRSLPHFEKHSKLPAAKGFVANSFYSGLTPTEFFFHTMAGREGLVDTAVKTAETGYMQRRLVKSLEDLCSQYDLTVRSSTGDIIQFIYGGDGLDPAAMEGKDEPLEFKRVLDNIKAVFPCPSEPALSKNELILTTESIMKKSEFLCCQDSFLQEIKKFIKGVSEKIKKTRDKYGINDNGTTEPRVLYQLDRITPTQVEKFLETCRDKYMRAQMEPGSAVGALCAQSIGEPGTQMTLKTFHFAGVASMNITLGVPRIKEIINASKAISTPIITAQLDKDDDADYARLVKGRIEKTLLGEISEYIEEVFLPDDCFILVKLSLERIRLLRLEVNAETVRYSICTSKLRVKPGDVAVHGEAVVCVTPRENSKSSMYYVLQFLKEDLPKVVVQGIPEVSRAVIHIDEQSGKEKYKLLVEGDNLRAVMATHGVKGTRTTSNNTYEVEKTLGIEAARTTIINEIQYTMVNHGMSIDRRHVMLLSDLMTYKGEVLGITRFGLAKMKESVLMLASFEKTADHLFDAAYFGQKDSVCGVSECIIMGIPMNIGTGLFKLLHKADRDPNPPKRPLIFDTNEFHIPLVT
Chain of UniProt Q9NYV4 (Q9NYV4 whole entry, looked up): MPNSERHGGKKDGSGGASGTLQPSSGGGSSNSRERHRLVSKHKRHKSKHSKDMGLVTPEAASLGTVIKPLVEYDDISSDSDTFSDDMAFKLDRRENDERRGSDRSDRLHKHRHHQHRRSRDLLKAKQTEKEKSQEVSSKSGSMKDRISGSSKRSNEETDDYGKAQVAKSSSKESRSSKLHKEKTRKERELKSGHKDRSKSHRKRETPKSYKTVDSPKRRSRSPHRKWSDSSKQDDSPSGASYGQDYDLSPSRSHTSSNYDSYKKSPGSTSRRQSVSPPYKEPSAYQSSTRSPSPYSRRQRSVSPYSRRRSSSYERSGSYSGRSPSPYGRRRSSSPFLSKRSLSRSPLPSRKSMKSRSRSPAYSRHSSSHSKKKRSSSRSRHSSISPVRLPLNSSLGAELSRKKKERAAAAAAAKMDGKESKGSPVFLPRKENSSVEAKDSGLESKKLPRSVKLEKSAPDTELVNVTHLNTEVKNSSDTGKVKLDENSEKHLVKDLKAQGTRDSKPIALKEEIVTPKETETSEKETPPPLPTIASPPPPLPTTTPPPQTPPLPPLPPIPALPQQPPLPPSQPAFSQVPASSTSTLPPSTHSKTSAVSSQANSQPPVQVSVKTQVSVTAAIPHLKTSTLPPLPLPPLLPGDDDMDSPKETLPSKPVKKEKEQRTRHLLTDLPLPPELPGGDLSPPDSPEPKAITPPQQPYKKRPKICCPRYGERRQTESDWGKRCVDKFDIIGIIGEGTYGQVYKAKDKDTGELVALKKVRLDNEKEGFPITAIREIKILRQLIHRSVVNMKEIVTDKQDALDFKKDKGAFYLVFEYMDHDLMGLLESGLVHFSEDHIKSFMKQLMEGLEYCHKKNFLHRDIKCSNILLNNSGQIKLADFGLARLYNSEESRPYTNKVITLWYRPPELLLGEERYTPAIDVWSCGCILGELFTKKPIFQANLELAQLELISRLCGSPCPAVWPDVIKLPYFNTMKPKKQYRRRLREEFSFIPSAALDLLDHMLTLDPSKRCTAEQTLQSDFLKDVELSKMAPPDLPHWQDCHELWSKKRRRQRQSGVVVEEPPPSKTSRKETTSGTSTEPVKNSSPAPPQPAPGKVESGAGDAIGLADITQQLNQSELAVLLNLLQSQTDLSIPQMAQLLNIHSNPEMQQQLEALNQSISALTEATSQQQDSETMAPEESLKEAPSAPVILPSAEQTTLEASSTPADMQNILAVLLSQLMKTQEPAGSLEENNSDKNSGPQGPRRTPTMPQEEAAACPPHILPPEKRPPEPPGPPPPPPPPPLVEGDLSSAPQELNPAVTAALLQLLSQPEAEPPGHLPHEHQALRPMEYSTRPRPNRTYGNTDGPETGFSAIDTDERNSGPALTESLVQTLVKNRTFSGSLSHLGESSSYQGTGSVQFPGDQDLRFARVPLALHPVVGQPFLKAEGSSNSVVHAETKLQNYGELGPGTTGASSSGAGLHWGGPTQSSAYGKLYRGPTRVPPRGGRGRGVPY
Chain of UniProt P12956 (P12956 whole entry): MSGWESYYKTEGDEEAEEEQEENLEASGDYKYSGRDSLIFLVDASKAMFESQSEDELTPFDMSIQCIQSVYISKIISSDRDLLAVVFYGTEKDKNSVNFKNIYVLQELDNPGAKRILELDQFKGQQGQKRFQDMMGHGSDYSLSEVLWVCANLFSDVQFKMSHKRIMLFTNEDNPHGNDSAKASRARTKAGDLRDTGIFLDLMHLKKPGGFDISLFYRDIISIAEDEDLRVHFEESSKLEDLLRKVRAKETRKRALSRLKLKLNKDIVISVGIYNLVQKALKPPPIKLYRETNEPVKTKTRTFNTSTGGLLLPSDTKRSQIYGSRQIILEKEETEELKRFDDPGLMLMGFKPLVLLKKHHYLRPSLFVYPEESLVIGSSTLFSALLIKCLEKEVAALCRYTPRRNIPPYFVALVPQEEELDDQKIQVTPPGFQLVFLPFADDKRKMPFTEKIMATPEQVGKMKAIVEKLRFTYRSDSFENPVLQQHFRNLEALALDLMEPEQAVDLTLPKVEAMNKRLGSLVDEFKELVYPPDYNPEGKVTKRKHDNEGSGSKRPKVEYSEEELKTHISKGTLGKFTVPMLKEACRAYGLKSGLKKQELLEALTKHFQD

Target	log2 fold change
EPHB3 (peptide sequence: VSDFGLSR, peptide start residue: 537) (UniProt P54753)	0.918
MAP4K2 (peptide sequence: ALLTQLLDK, peptide start residue: 280) (UniProt Q12851)	-0.962
TRMT1 (peptide sequence: RNVQLNDVAHLVQPSQADAR, peptide start residue: 195) (UniProt Q9NXH9)	0.782
PITPNB (peptide sequence: GTSAADV, peptide start residue: 265) (UniProt P48739)	0.354
GART (peptide sequence: GDTVATLSER, peptide start residue: 966) (UniProt P22102)	0.425
EIF4A3 (peptide sequence: ETQALILAPTR, peptide start residue: 106) (UniProt P38919)	0.375
UniProt Q9BVS4 (peptide sequence: VLTAVEMGMK, peptide start residue: 19)	-1.57
LATS1 (peptide sequence: QQSASYIPK, peptide start residue: 1021) (UniProt O95835)	-2.87
UniProt P84022 (peptide sequence: TGQLDELEK, peptide start residue: 45)	0.887
HERC1 (peptide sequence: VMTCVWCNKK, peptide start residue: 3431) (UniProt Q15751)	0.958
UniProt O00506 (peptide sequence: LADFGVAGQLTDTQIKR, peptide start residue: 160)	-1.08
UniProt Q8TBX8 (peptide sequence: HGAGAEISTVHPEQYAK, peptide start residue: 394)	-1.92
AP2B1 (peptide sequence: VIAAMTVGK, peptide start residue: 37) (UniProt P63010)	0.277
ARAF (peptide sequence: IGTGSFGTVFR, peptide start residue: 316) (UniProt P10398)	0.439
PRPF4B (peptide sequence: QHLCLVFEPLSMNLR, peptide start residue: 761) (UniProt Q13523)	-0.779
PUS1 (peptide sequence: GYAPESVLER, peptide start residue: 307) (UniProt Q9Y606)	-0.403
UniProt Q9NYV4 (peptide sequence: EIVTDKQDALDFKK, peptide start residue: 791)	-1.83
HBE1 (peptide sequence: MNVEEAGGEALGR, peptide start residue: 19) (UniProt P02100)	0.28
UTP11 (peptide sequence: SELHLLDFQGK, peptide start residue: 121) (UniProt Q9Y3A2)	-1.12

Target	log2 fold change
UniProt P27448 (peptide sequence: NSIASCADEQPHIGNYR, peptide start residue: 41)	-2.82
DTNBP1 (peptide sequence: YEDTWAALHRR, peptide start residue: 55) (UniProt Q96EV8)	-0.512
UniProt P07437 (peptide sequence: IREEYPDRIMNTFSVVPSPK, peptide start residue: 155)	-2.5
INTS12 (peptide sequence: SVSCDNVSK, peptide start residue: 376) (UniProt Q96CB8)	1.68
POLR3A (peptide sequence: ISHICFGMK, peptide start residue: 15) (UniProt O14802)	0.539
HBG2 (peptide sequence: MVTGVASALSSR, peptide start residue: 134) (UniProt P69892)	0.206
AK2 (peptide sequence: NLETPLCK, peptide start residue: 86) (UniProt P54819)	0.399
PRKD2 (peptide sequence: LSSTSLASGHSVR, peptide start residue: 196) (UniProt Q9BZL6)	1.18
CPOX (peptide sequence: EAEILEVLR, peptide start residue: 439) (UniProt P36551)	-1.06
UniProt O75153 (peptide sequence: VVEEPYTVR, peptide start residue: 118)	0.461
MAST4 (peptide sequence: LTDFGLSK, peptide start residue: 209) (UniProt O15021)	-0.745
UniProt Q96G28 (peptide sequence: NIEMQLQAIR, peptide start residue: 117)	0.282
RPS6KA2 (peptide sequence: ADPSQFELLK, peptide start residue: 63) (UniProt Q15349)	-1
TAOK3 (peptide sequence: VLIDLIQR, peptide start residue: 285) (UniProt Q9H2K8)	-1.49
TROAP (peptide sequence: SCLTAIHCFHEAR, peptide start residue: 717) (UniProt Q12815)	1.24
TOP2A (peptide sequence: GESDDFHMDFDSAVAPR, peptide start residue: 1493) (UniProt P11388)	-0.599
PMPCA (peptide sequence: LYLNVLNR, peptide start residue: 363) (UniProt Q10713)	-0.407
PIK3CB (peptide sequence: VFGEDSVGVIFK, peptide start residue: 794) (UniProt P42338)	-0.385
XRCC6 (peptide sequence: LGSLVDEFK, peptide start residue: 518) (UniProt P12956)	-0.499
